Source: PubChem BioAssay AID1159580 (chemical genetic matrix, 2015)
Hit rate of the full screen: of about 5,500 compounds, about 2,000 (36%) were called active. Roughly 18% stayed inconclusive and do not appear here. Cut-off read from the data, not from the text of the source: active = normalized growth mostly below about 0.91 (no sharp cut-off); inconclusive = no clear call, values can overlap the other calls; inactive = mostly above about 0.92. The list shows a part of the results.

Assay: chemical genetic growth profiling, strain panel (AID 1159580);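 note: tested at 20 µM; growth read once vehicle control cultures reached saturation at 30 °C; 1 = growth at the plate median or of vehicle wells; lower values mean less growth of the strain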
Settings: S. cerevisiae deletion strains, growth OD

Measured: normalized growth

CC(C)[C@@]1(NC(=O)[C@@H]2C=C3c4cccc5[nH]cc(c45)C[C@H]3N(C)C2)O[C@@]2(O)[C@@H]3CCCN3C(=O)[C@H](Cc3ccccc3)N2C1=O
inactive: locus YAL040C, strain CLN3, stronger effect = lower value 0.989 | locus YCL061C, strain MRC1 (second series), stronger effect = lower value 0.996 | locus YDR363W, strain ESC2, stronger effect = lower value 0.993 | locus YER002W, strain NOP16, stronger effect = lower value 0.998 | locus YMR263W, strain SAP30, stronger effect = lower value 0.999 | locus YMR307W, strain GAS1, stronger effect = lower value 0.982 | locus YNL153C, strain GIM3, stronger effect = lower value 0.99 | locus YNL175C, strain NOP13, stronger effect = lower value 1.01 | locus YNL197C, strain WHI3, stronger effect = lower value 1 | locus YNL224C, strain SQS1, stronger effect = lower value 0.972 | locus YOR083W, strain WHI5 (second series), stronger effect = lower value 1.04 | locus YPL055C, strain LGE1, stronger effect = lower value 0.99 | locus YPL241C, strain CIN2, stronger effect = lower value 0.998

Cc1c(Cl)cccc1NC(=S)N1CCCN(c2ccc(C(F)(F)F)cc2[N+](=O)[O-])CC1
inactive: locus YAR019C, strain CDC15, stronger effect = lower value 0.991 | locus YBL105C, strain PKC1, stronger effect = lower value 0.979 | locus YBR135W, strain CKS1, stronger effect = lower value 0.992 | locus YBR136W, strain MEC1, stronger effect = lower value 0.971 | locus YBR160W, strain CDC28, stronger effect = lower value 0.994 | locus YDL017W, strain CDC7, stronger effect = lower value 0.993 | locus YDL028C, strain MPS1, stronger effect = lower value 0.995 | locus YDL101C, strain DUN1, stronger effect = lower value 0.977 | locus YDL108W, strain KIN28, stronger effect = lower value 0.978 | locus YDL132W, strain cdc53, stronger effect = lower value 0.986 | locus YDL214C, strain PRR2, stronger effect = lower value 0.971 | locus YDR052C, strain DBF4, stronger effect = lower value 0.991 | locus YDR054C, strain cdc34, stronger effect = lower value 0.976 | locus YDR226W, strain ADK1, stronger effect = lower value 0.987 | locus YDR477W, strain SNF1, stronger effect = lower value 0.983 | locus YER123W, strain YCK3, stronger effect = lower value 0.988 | locus YER133W, strain GLC7, stronger effect = lower value 0.969 | locus YFL009W, strain cdc4, stronger effect = lower value 0.98 | locus YFL029C, strain CAK1, stronger effect = lower value 0.994 | locus YFR003C, strain YPI1, stronger effect = lower value 0.987 | locus YFR019W, strain FAB1, stronger effect = lower value 0.957 | locus YFR028C, strain CDC14, stronger effect = lower value 0.995 | locus YGR040W, strain KSS1, stronger effect = lower value 0.98 | locus YGR052W, strain FMP48, stronger effect = lower value 1.04 | locus YGR092W, strain DBF2, stronger effect = lower value 0.964 | locus YHR079C, strain IRE1, stronger effect = lower value 0.89 | locus YHR082C, strain KSP1, stronger effect = lower value 1.06 | locus YHR205W, strain SCH9, stronger effect = lower value 1 | locus YIL147C, strain SLN1, stronger effect = lower value 0.989 | locus YJL095W, strain BCK1, stronger effect = lower value 1.01 | locus YJL128C, strain PBS2, stronger effect = lower value 0.942 | locus YJL157C, strain FAR1, stronger effect = lower value 0.951 | locus YJR016C, strain ILV3, stronger effect = lower value 0.982 | locus YJR066W, strain TOR1 (second series), stronger effect = lower value 0.974 | locus YJR066W, strain TOR1, stronger effect = lower value 1.02 | locus YKL048C, strain ELM1, stronger effect = lower value 0.984 | locus YKL067W, strain YNK1, stronger effect = lower value 0.974 | locus YKL101W, strain HSL1, stronger effect = lower value 0.988 | locus YKL193C, strain SDS22, stronger effect = lower value 0.995 | locus YKL203C, strain TOR2, stronger effect = lower value 1.01 | locus YLR133W, strain CKI1, stronger effect = lower value 0.955 | locus YLR403W, strain SFP1, stronger effect = lower value 0.952 | locus YML070W, strain DAK1, stronger effect = lower value 0.992 | locus YMR001C, strain CDC5, stronger effect = lower value 0.961 | locus YMR205C, strain PFK2 (second series), stronger effect = lower value 0.979 | locus YMR277W, strain FCP1, stronger effect = lower value 0.997 | locus YNL006W, strain LST8, stronger effect = lower value 0.982 | locus YNL020C, strain ARK1, stronger effect = lower value 0.972 | locus YNL161W, strain CBK1, stronger effect = lower value 0.979 | locus YNL183C, strain NPR1, stronger effect = lower value 1.05 | locus YNL207W, strain RIO2, stronger effect = lower value 0.982 | locus YNL222W, strain SSU72, stronger effect = lower value 0.984 | locus YNL307C, strain MCK1 (second series), stronger effect = lower value 0.964 | locus YOL078W, strain AVO1, stronger effect = lower value 0.989 | locus YOL136C, strain PFK27, stronger effect = lower value 0.965 | locus YOR061W, strain CKA2, stronger effect = lower value 0.963 | locus YOR119C, strain RIO1, stronger effect = lower value 1.05 | locus YOR231W, strain MKK1, stronger effect = lower value 0.993 | locus YOR329C, strain SCD5, stronger effect = lower value 0.981 | locus YPL031C, strain PHO85, stronger effect = lower value 0.979 | locus YPL153C, strain RAD53, stronger effect = lower value 1 | locus YPL204W, strain HRR25, stronger effect = lower value 0.931 | locus YPL209C, strain IPL1, stronger effect = lower value 0.99 | locus YPL256C, strain CLN2, stronger effect = lower value 0.866 | locus YPR025C, strain CCL1, stronger effect = lower value 0.99 | locus YPR106W, strain ISR1, stronger effect = lower value 0.969 | locus YPR111W, strain DBF20, stronger effect = lower value 0.956 | strain NNK1, stronger effect = lower value 0.985 | strain TSCII, stronger effect = lower value 0.981
active: locus YHR030C, strain SLT2, stronger effect = lower value 0.842 | locus YLR113W, strain HOG1, stronger effect = lower value 0.859
